Experimental findings from PubChem BioAssay (NCATS) are described below.

Records with an inconclusive call do not appear. The source made the active and inactive calls. The call rests on the fitted dose curve; in most records, active means well fitted curve in the direction sought with a large enough effect; inconclusive means small, poorly fitted or top-dose-only effect, or another doubt; inactive means no such curve, though single readings can be large or run the other way. Peptide text beside a SMILES is read from it. * marks the point of attachment. Hexanoyl = CCCCCC(=O)*

A short description of this test: qHTS for activators of dead-cell proteases activity screened against the NCATS CANVASS Library (AID 1347392).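 Further: luminescence from protease leaking out of membrane-damaged cells cleaving impermeant substrate; 0% is about no effect; rising signal means more cytotoxicity.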 The note with it: HepG2 cytotoxicity, dead-cell protease luminescence, 5 h; series mostly up to 46.1 µM; activation (cytotoxicity): at the top concentration. The text has this:
Natural products and their derivatives continue to be wellsprings of nascent therapeutic potential. However, many laboratories have limited resources for biological evaluation, leaving their previously isolated or synthesized compounds largely or completely untested. To address this issue, the Canvass library of natural products was assembled (https://tripod.nih.gov/canvass), in collaboration with academic and industry researchers, for quantitative high-throughput screening (qHTS) across a diverse set of cell-based and biochemical assays. The pure (>85% purity by liquid chromatography/mass spectrometry [LC/MS]) Canvass library of 346 natural products were submitted by 45 academic laboratories and companies around the world. We collected pure natural products to circumvent deconvolution and structure elucidation due to time and resource limitations. The library was formatted into 1536-well plates and evaluated in 50 qHTS (in an 11-pnt concentration series) bioassays with broad scope of disease-relevant mechanisms. The resulting data set from 50 different assays was then systematically analyzed to identify overall trends and specific natural products with interesting biological activities. Reported herein are the results of each individual qHTS and their corresponding assay protocol. This cytotoxicity assay measures dead-cell protease activity (proteases are released from cells that have lost membrane integrity). A luminogenic cell-impermeant peptide substrate (AAF-aminoluciferin) is used to measure dead-cell protease activity. The amount of luminescence directly correlates with the percentage of cells undergoing cytotoxic stress. National Center for Advancing Translational Sciences (NCATS), Rockville, MD National Institute of Health (NIH), Bethesda, Maryland
Protease-screen assay protocol: 1. In a white-solid bottom 1536-well plate, 5 uL of HepG2 cell suspension was dispensed using a Multidrop Combi (Thermo Fisher Scientific) at a final concentration of 2000 cells / well. 2. The assay plates were incubated for 18 hours at 37C, 5% CO2 to acclimate and attach. 3. […] of compounds (in DMSO; columns 5-48), vehicle control DMSO, and positive control were pin transferred into the assay plates using the Kalypsis pin tool (Wako USA) equipped with a 1536-well pin heads. This yields a final CANVASS compound concentration of 0.4 nM - 95 uM. 4. The assay plates were incubated for 5 hours at 37C, 5% CO2. 5. After compound treatment, 5 uL per well of CytoTox-Glo (Promega) reagent was added using the BioRAPTR dispenser. 6. The assay plates were incubated for 15 min at room temperature. 7. The luminescence readout was obtained using the ViewLux plate reader (PerkinElmer) using a clear emission filter, 2x binning, 1 sec exposure settings.
As to `Cc1cc(O)cc2c1C(=O)c1c(O)cc(O)cc1C2=O`, the “activation (cytotoxicity)” value was 1.24% (inactive).
On the same count and under the same terms, the same measure for `C[C@@H]1CC[C@]2(C(=O)O)CC[C@]3(C)C(=C2[C@H]1C)CC[C@@H]1[C@@]2(C)CC[C@H](O)C(C)(C)[C@@H]2CC[C@]13C`: -1.35% (inactive); for `CC[C@@H]1C[C@@]2(CC)OC(=O)[C@@]3(CC)[C@H](CC)[C@@H]1[C@@H]23`: 5% (inactive); for `CC1=C[C@H]2[C@H]3C(=O)C(c4ccc(O)cc4)=C[C@@]3(c3ccc(O)cc3)[C@@H]1C(=O)[C@]2(C)O`: 2.95% (inactive).
For the compound `C=C[C@]1(C)CC[C@@H]([C@H](C)C(=O)CC=C(C)C)O1`, the “activation (cytotoxicity)” value was -0.763% (inactive).
Still for that read-out and setting: the same measure for `COc1ccc2[nH]c3c(c2c1)CCN1C[C@H]2C[C@@H](OC(=O)c4cc(OC)c(OC)c(OC)c4)[C@H](OC)[C@@H](OC)[C@H]2C[C@H]31`: -2.13% (inactive); for `C/C=C(/C)c1c(Cl)c(O)c(C)c2c1Oc1c(Cl)c(O)c(Cl)c(C)c1C(=O)O2`: 2.33% (inactive).
The same measure, in the same setting: the same measure for `CC(=O)Oc1cc2c(c(OC(C)=O)c1C1CCc3cc(Cl)c(Cl)n31)C(=O)n1c-2cc(Cl)c1Cl` (stereo not given): -1.12% (inactive); for `C[n+]1cc2cc(C(N)=O)[nH]c3c(=N)c(Cl)c(N)c1c23`: 1.69% (inactive); for `CO[C@H]1/C=C/CCCCC(=O)O[C@@H](/C(C)=C/[C@H](C)C(=O)C[C@H](O)CC2CC(=O)NC(=O)C2)[C@@H](C)C1`: 2.57% (inactive).
Take `CCC(=O)CCCCC[C@@H]1NC(=O)[C@H]2CCCCN2C(=O)[C@H](C(C)C)NC(=O)[C@H](Cc2cn(OC)c3ccccc23)NC1=O`: the “activation (cytotoxicity)” value is -0.691% (inactive).
Still for that read-out and setting: the same measure for `O=Cc1ccc2n1C[C@]1(OC2)O[C@H](CO)[C@@H](O)[C@@H]1O`: 2% (inactive); for `C=C[C@]1(C)CC[C@@H]([C@H](C)C(=O)/C=C/C(C)(C)O)O1`: -1.01% (inactive).
Same read-out and setting: the same measure for `C/C=C/c1cc2c(c(=O)o1)C(=O)[C@@H](O)[C@H](C)O2`: -0.945% (inactive).
The same measure, in the same setting: then `CCCCCC(=O)N[C@@H](CC(C)C)C(=O)N[C@H](C=O)CCC(=O)O` (Hexanoyl-Leu-Glu-aldehyde), with 0.635% (inactive); and `C=CC(CCCCC)C1C(=O)NC(=O)C1C(=O)C1C2C(C)CC(C(=O)O)CC2CC1(O)C(=O)/C=C/C` (stereo not given), with -2.84% (inactive); and `COc1ccc([C@@H]2c3cc4c(cc3C(=O)[C@H](C)C2C)OCO4)cc1OC` (stereo not given in full), with -0.981% (inactive).
With `C/C(=C\[C@@H](C)CC/C=C/CC/C=C/C(=O)O)[C@@H](O)[C@H](C)C(=O)CCCC1CC(=O)NC(=O)C1`, the “activation (cytotoxicity)” value was -1.25% (inactive).
On the same count and under the same terms, then `COc1cc2oc3ccccc3c(=O)c2cc1OC`, with -11.5% [at 91.4 µM] (inactive); and `CC1(C)CC[C@]2(CO)CC[C@]3(C)C(=CCC4[C@@]5(C)CC[C@H](O)C(C)(C)C5CC[C@]43C)C2C1` (stereo not given in full), with -0.639% (inactive); and `CN1CC[C@]23c4ccccc4N[C@H]1[C@]21CCN(C)[C@H]3Nc2ccccc21`, with 1.27% (inactive).
On the same count and under the same terms, then `C/C=C(/C)c1c(Cl)c(OC)c(C)c2c1Oc1c(Cl)c(O)c(Cl)c(C)c1C(=O)O2`, with 4.98% (inactive).
The same measure, in the same setting: then `C/C(=C\[C@H](C)C(=O)/C=C/CC1CC(=O)NC(=O)C1)[C@@H]1OC(=O)/C=C/CC/C=C/C[C@@H](O)[C@@H]1C`, with 2.73% (inactive); and `C/C=C1/CN2C3CC1C1C=CC(=O)N4c5ccccc5[C@@]3(C[C@@H]2C2=C[C@H]3C5CC6N(CC[C@@]67c6ccccc6N(C2=O)[C@@H]37)C/C5=C/C)[C@H]14` (stereo not given in full), with 0.0866% (inactive); and `C[C@@]12CCC[C@@](C)(C(=O)O)[C@H]1CC[C@@]13C[C@@H](CC[C@H]12)[C@](C)(O)C3`, with 1.07% (inactive).
Regarding `C=C1CC[C@@H](O[C@H]2C[C@@](O)([C@H](C)NC(=O)c3[nH]c(C)c(Cl)c3Cl)[C@H](O)[C@@H](C)O2)[C@@H]2C=C[C@H](C)C(/C(O)=C3/C(=O)[C@H](C(C)C)N([C@@H]4O[C@H](C)[C@H](OC(N)=O)[C@H](OC(C)=O)[C@@H]4OC)C3=O)[C@@H]12` (stereo not given in full), the “activation (cytotoxicity)” value was 3.38% (inactive).
Regarding `CC(C)[C@@H]1CC(=O)c2coc3c2[C@H]1C[C@@H](C)C3=O`, the “activation (cytotoxicity)” value is -0.711% (inactive).
On the same count and under the same terms, the same measure for `C=CC(C)(C)C(=O)[C@@H](C)[C@@H]1CC[C@@](C)(C=C)O1`: 1.92% (inactive); for `Cc1cc(C)c(O)c(C(=O)CC2CC(=O)NC(=O)C2)c1`: 1.46% (inactive).
The same measure, in the same setting: then `C=C1C[C@H]2O[C@@H]3[C@@H]4[C@H](CC[C@@](C)(O)[C@@H]42)[C@H](C)COC3(C)[C@@H](OC(=O)CCCCCCC)C[C@H]1O` (stereo not given in full), with -2.85% (inactive).
Consider `CC[C@@H](c1cc(OC)c(OC)cc1OC)[C@H](C)[C@@H](/C(C)=C/c1cc(OC)c(OC)cc1OC)c1cc(OC)c(OC)cc1OC`, for which the Potency result was “inactive”.
For `[C-]#[N+][C@@]12C(=O)[C@@H]3[C@@H](O[C@@]4(C(=O)N(C)c5cccc1c54)C3(C)C)C(=O)[C@@]2(C)C=C`, the “activation (cytotoxicity)” value was 4.75% (inactive).
In the case of `Cc1occ2c1C(=O)c1c(cc(O)c(O)c1O)C2=O`, the “activation (cytotoxicity)” value was 0.059% (inactive).
The same measure, in the same setting: the same measure for `COc1ccc([C@@H]2c3cc4c(cc3C(=O)C(C)C2C)OCO4)cc1OC` (stereo not given in full): 0.342% (inactive); for `COC(=O)[C@@]1(C)CCC[C@]2(C)c3cc(OC)ccc3CC[C@@H]12`: -0.751% (inactive); for `COc1cc2c(c(O)c1O)C(=O)c1c(coc1C)C2=O`: -4.72% (inactive).
Still for that read-out and setting: then `C/C=C1/C2=CCCN3C(=O)O[C@H]([C@H]1O)[C@H]23`, with -0.406% (inactive); and `O[C@H]1c2ccccc2-c2c3c(cc4c2[C@@H]1NCC4)OCO3`, with 1.41% (inactive); and `COc1ccc([C@@H]2c3cc4c(cc3C[C@H](C)C2C)OCO4)cc1OC` (stereo not given in full), with -2.15% (inactive).
Still for that read-out and setting: then `O=C(OC[C@H]1O[C@@H](OC(=O)c2cc(O)c(O)c(O)c2)[C@H](OC(=O)c2cc(O)c(O)c(O)c2)[C@@H](OC(=O)c2cc(O)c(O)c(O)c2)[C@@H]1OC(=O)c1cc(O)c(O)c(O)c1)c1cc(O)c(O)c(O)c1`, with -1.93% (inactive).
